Measured values as given in PubChem BioAssay (NCI).
Several values for one entry are separate records, joined by “and”; a condition that tells them apart may be missing. Equal entries are not always repeated. This is part of a sample that, as a whole, favours compounds with a hit. Of some 79,000 tested, about 15% had one in any assay. The source holds several records for some structures; these can differ, active in one and inactive in another. Activity calls are given as the source filed them. Rule as the data show it: active = growth inhibition above about 70%; inactive = the rest.

What was measured:
[1] = NCI Yeast Anticancer Drug Screen. Data for the rad50 strain (AID 155);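 also: 0% = growth of vehicle-only cultures of the same strain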; conditions: S. cerevisiae rad50 strain growth inhibition, stronger effect = higher value
Summary of the method: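 Readout: growth inhibition relative to vehicle-treated cultures. Compound exposure was carried out in a genetically defined yeast strain deficient in DNA damage repair.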

[2] = NCI Yeast Anticancer Drug Screen. Data for the mec2-1 strain (AID 157); conditions: S. cerevisiae mec2-1 strain, stronger effect = higher value
Summary of the method: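 mec2-1 yeast strain, carrying an alteration in DNA damage repair or cell cycle control, was exposed to compounds; growth inhibition was measured relative to vehicle-treated controls.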

[3] = NCI Yeast Anticancer Drug Screen. Data for the sgs1 mgt1 strain (AID 161);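 also: 0% = growth of cultures given vehicle only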; conditions: S. cerevisiae sgs1 mgt1 strain, stronger effect = higher value
Summary of the method: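 This yeast growth screen uses a strain with defined DNA-repair lesions; compound-treated growth is compared with vehicle-treated growth.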

[4] = NCI Yeast Anticancer Drug Screen. Data for the cln2 rad14 strain (AID 165);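 also: 0% = growth equal to vehicle treated cultures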; conditions: S. cerevisiae cln2 rad14 strain, stronger effect = higher value
Summary of the method: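 Yeast carrying cln2 and rad14 alterations (cell cycle control and DNA damage repair) were exposed to compounds. Growth inhibition was measured against vehicle-treated controls.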

[5] = NCI Yeast Anticancer Drug Screen. Data for the bub3 strain (AID 167); conditions: S. cerevisiae bub3 mutant strain, stronger effect = higher value
Summary of the method: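 Readout: yeast growth inhibition, expressed relative to vehicle-only wells. The test organism is a mutant strain from a panel with lesions in DNA repair or checkpoint genes.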

[6] = NCI Yeast Anticancer Drug Screen. Data for the mlh1 rad18 strain (AID 175); conditions: S. cerevisiae mlh1 rad18 strain growth inhibition, stronger effect = higher value
Summary of the method: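 Growth inhibition of the yeast strain was measured after compound exposure and expressed relative to vehicle-treated controls. The strain carries defined defects in DNA damage repair.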

[7] = at 5.0 µM (retest, dose inferred, filed as 0.5)
[8] = at 50.0 µM (retest, dose inferred, filed as 5.0)

Row | Compound | growth inhibition [1, 7] | growth inhibition [1, 8] | growth inhibition ([1]; at 50.0 µM) | growth inhibition [2, 7] | growth inhibition [2, 8] | growth inhibition ([2]; at 50.0 µM) | growth inhibition [3, 7] | growth inhibition [3, 8] | growth inhibition ([3]; at 50.0 µM) | growth inhibition [4, 7] | growth inhibition [4, 8] | growth inhibition ([4]; at 50.0 µM) | growth inhibition [5, 7] | growth inhibition [5, 8] | growth inhibition ([5]; at 50.0 µM) | growth inhibition [6, 7] | growth inhibition [6, 8] | growth inhibition ([6]; at 50.0 µM)
1 | O=C(N/N=C/c1ccc(F)cc1)c1ccc(N(CCCl)CCCl)cc1 | -7% (inactive) | -5% (inactive) | 38.9% (inactive) | -12% (inactive) | -11% (inactive) | 18.2% (inactive) | -20% (inactive) | 2% (inactive) | 56.8% (inactive) | -26% (inactive) | -34% (inactive) | 25.2% (inactive) | -3% (inactive) | 3% (inactive) | 27.8% (inactive) | -3% (inactive) | -8% (inactive) | 59.3% (inactive)
2 | O=[N+]([O-])c1ccc([Se]CCBr)c([N+](=O)[O-])c1 | 5% (inactive) | 36% (inactive) | 38.4% (inactive) | 1% (inactive) | 23% (inactive) | 41% (inactive) | 5% (inactive) | 95% (active) | 18.2% (inactive) | 2% (inactive) | 88% (active) | 15.8% (inactive) | -2% (inactive) | 90% (active) | 30.2% (inactive) | 10% (inactive) | 96% (active) | 19.8% (inactive)
3 | CC(=O)OCC1OC(OC(C)C)[CH]([Hg][S]Cc2ccccc2)C(OC(C)=O)C1OC(C)=O (centres undefined) | 99% (active) | 98% (active) | 54.8% (inactive) | 99% (active) | 99% (active) | 57.9% (inactive) | 94% (active) | 98% (active) | 44.6% (inactive) | 37% (inactive) | 98% (active) | 96.8% (active) | 99% (active) | 98% (active) | 98.2% (active) | 99% (active) | 97% (active) | 46.1% (inactive)
4 | CC/C(=C\c1ccc(Cl)cc1)[N+](=O)[O-] | 34% (inactive) | 99% (active) | 13.1% (inactive) | 12% (inactive) | 99% (active) | -3.1% (inactive) | 14% (inactive) | 99% (active) | 53.1% (inactive) | 7% (inactive) | 99% (active) | -5.45% (inactive) | 25% (inactive) | 99% (active) | 4.95% (inactive) | 13% (inactive) | 99% (active) | 8.15% (inactive)
5 | C[C@]12CC[C@H](OC(=O)COc3ccc(N(CCCl)CCCl)cc3)C[C@@H]1CC[C@@H]1[C@@H]2CC[C@]2(C)NC(=O)CC[C@@H]12 | 17% (inactive) | 50% (inactive) | 70% (active) | 7% (inactive) | 11% (inactive) | 49.2% (inactive) | 19% (inactive) | 57% (inactive) | 19.1% (inactive) | 17% (inactive) | 36% (inactive) | 5.4% (inactive) | 22% (inactive) | 59% (inactive) | 16.1% (inactive) | 25% (inactive) | 48% (inactive) | 8.2% (inactive)
6 | CCC[CH2][Sn]([F])([CH2]CCC)[O][Sn]([F])([CH2]CCC)[CH2]CCC | 51% (inactive) | 98% (active) | 97.5% (active) | 46% (inactive) | 99% (active) | 98.9% (active) | 50% (inactive) | 98% (active) | 98.2% (active) | 34% (inactive) | 98% (active) | 98.3% (active) | 54% (inactive) | 96% (active) | 98.5% (active) | 48% (inactive) | 97% (active) | 98.2% (active)
7 | Cc1oc2c([N+](=O)[O-])cccc2c1[N+](=O)[O-] | 98% (active) | 98% (active) | 99.5% (active) | 99% (active) | 99% (active) | 99.8% (active) | 99% (active) | 98% (active) | 99.6% (active) | 98% (active) | 98% (active) | 98.8% (active) | 99% (active) | 99% (active) | 52.2% (inactive) | 98% (active) | 98% (active) | 99.7% (active)
8 | O=[N+]([O-])O.O=[N+]([O-])O.[NH-]C1CCCCC1[NH-].[Pt+2] (centres undefined) | 33% (inactive) | 96% (active) | 52.1% (inactive) | 25% (inactive) | 95% (active) | 90.7% (active) | 57% (inactive) | 100% (active) | 79.5% (active) | 45% (inactive) | 97% (active) | 86.4% (active) | 56% (inactive) | 100% (active) | 88.9% (active) | 16% (inactive) | 75% (active) | 92.3% (active)
9 | CS/C([S-])=N/N=C/c1ccccn1.[Cl][Pt+] | 1% (inactive) | 58% (inactive) | 82.2% (active) | 3% (inactive) | 80% (active) | 38% (inactive) | 20% (inactive) | 96% (active) | 89.6% (active) | -3% (inactive) | 29% (inactive) | 9.15% (inactive) | -4% (inactive) | 77% (active) | 19.6% (inactive) | 33% (inactive) | 93% (active) | 64.2% (inactive)
10 | [Se]c1ncnc2nc[nH]c12 | 21% (inactive) | 57% (inactive) | 57.9% (inactive) | 15% (inactive) | 37% (inactive) | 38.7% (inactive) | 13% (inactive) | 41% (inactive) | 37.9% (inactive) | 11% (inactive) | 23% (inactive) | 2.25% (inactive) | -2% (inactive) | 60% (inactive) | 39.2% (inactive) | 17% (inactive) | 68% (inactive) | 84.2% (active)
11 | O=[N+]([O-])c1ccc(C=Cc2ccc(C(F)(F)F)cc2)cc1.[C-]#[O+].[C-]#[O+].[C-]#[O+].[Cr] | 2% (inactive) | 67% (inactive) | 29% (inactive) | 0% (inactive) | 51% (inactive) | 55.8% (inactive) | 17% (inactive) | 60% (inactive) | 72.5% (active) | -22% (inactive) | 60% (inactive) | 26.6% (inactive) | 0% (inactive) | 75% (active) | 73.2% (active) | 12% (inactive) | 72% (active) | 73.9% (active)
12 | CC(C)c1cccc(C(C)C)c1NC(=O)C(=O)CC(=O)CC(c1ccccc1)c1c(O)c2ccccc2oc1=O (centres undefined) | 8% (inactive) | 8% (inactive) | 59.4% (inactive) | -12% (inactive) | -12% (inactive) | 43% (inactive) | 11% (inactive) | 11% (inactive) | 71% (active) | -2% (inactive) | -2% (inactive) | 55.2% (inactive) | -1% (inactive) | -1% (inactive) | 70.7% (active) | 7% (inactive) | 7% (inactive) | 58.6% (inactive)
13 | N=P(c1ccccc1)(c1ccccc1)c1ccccc1 (tested in a mixture with another compound) | 10% (inactive) | 32% (inactive) | 62.2% (inactive) | 6% (inactive) | 25% (inactive) | 17.3% (inactive) | 14% (inactive) | 32% (inactive) | 44.1% (inactive) | -3% (inactive) | 10% (inactive) | 25.4% (inactive) | -1% (inactive) | 29% (inactive) | 19.1% (inactive) | 6% (inactive) | 27% (inactive) | 59.9% (inactive)
14 | C[C@H]1C/C=C/[C@H]2[C@@H]3O[C@]3(C)[C@@H](C)[C@H]3[C@H](Cc4ccccc4)NC(=O)[C@]32OC(=O)O/C=C/[C@@](C)(O)C1=O | 21% (inactive) | 30% (inactive) | 72.7% (active) | 19% (inactive) | 53% (inactive) | 91.3% (active) | 19% (inactive) | 14% (inactive) | 32.7% (inactive) | 25% (inactive) | 36% (inactive) | 67.3% (inactive) | 28% (inactive) | 48% (inactive) | 83.2% (active) | 17% (inactive) | 46% (inactive) | 81.8% (active)
15 | C[CH2][Sn]([Cl])([Cl])[CH2]C | 20% (inactive) and 26% (inactive) | 58% (inactive) and 79% (active) | 70.3% (active) and 68.2% (inactive) | 10% (inactive) and 16% (inactive) | 75% (active) and 85% (active) | 53.3% (inactive) and 77.2% (active) | 12% (inactive) and 21% (inactive) | 50% (inactive) and 68% (inactive) | 55.9% (inactive) and 44.2% (inactive) | 2% (inactive) and 31% (inactive) | 42% (inactive) and 35% (inactive) | 53.9% (inactive) and 48.2% (inactive) | 17% (inactive) and 11% (inactive) | 69% (inactive) and 58% (inactive) | 48.5% (inactive) and 41.8% (inactive) | 19% (inactive) and 30% (inactive) | 45% (inactive) and 81% (active) | 33.9% (inactive) and 23.1% (inactive)
16 | CC(=O)Oc1ccc(N=C2C=C(Cl)C(=O)C(Cl)=C2)cc1 | 5% (inactive) | 23% (inactive) | 34.5% (inactive) | 9% (inactive) | 26% (inactive) | -2.05% (inactive) | 2% (inactive) | 24% (inactive) | 33.4% (inactive) | 6% (inactive) | 14% (inactive) | -23.8% (inactive) | 9% (inactive) | 46% (inactive) | 22.7% (inactive) | 7% (inactive) | 54% (inactive) | 19.9% (inactive)
17 | Nc1ccc(N=Nc2ccccc2)cc1 | 1% (inactive) | 76% (active) | 69.7% (inactive) | -4% (inactive) | 37% (inactive) | 17.6% (inactive) | 1% (inactive) | 92% (active) | 37.4% (inactive) | 5% (inactive) | 50% (inactive) | 3.25% (inactive) | 3% (inactive) | 43% (inactive) | 37.4% (inactive) | 1% (inactive) | 78% (active) | 82.5% (active)
18 | Oc1c(-c2ccccc2)cc(-[n+]2c(-c3ccccc3)cc(-c3ccccc3)cc2-c2ccccc2)cc1-c1ccccc1 | 97% (active) | 99% (active) | 91.7% (active) | 98% (active) | 99% (active) | 92.7% (active) | 98% (active) | 99% (active) | 89.6% (active) | 98% (active) | 98% (active) | 89.8% (active) | 99% (active) | 99% (active) | 89.8% (active) | 98% (active) | 99% (active) | 91.5% (active)
